High-throughput results deposited in PubChem BioAssay by National Center for Advancing Translational Sciences (NCATS).
Pf Dd2 inh: qHTS Primary assay for Inhibitors of Plasmodium falciparum Dd2 growth in vitro; P. falciparum Dd2 growth, SYBR Green, 72 h; Potency, µM (titrated, usually from 28.9 µM), inactives show at the top dose activity, negative = inhibition, most hits filed as inhibitors; actives 4.3% (n = 120,000); AID 1347417, 2020; active = well fitted inhibition curve with a large enough effect;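 also: plate controls were DMSO vehicle for no effect and reference drug for full effect; nearly all actives have a fitted effect of over 65% in size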
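Infected erythrocytes (Dd2, 0.3% parasitemia, 2.5% hematocrit final) are added to compound in RPMI-1640/Albumax II medium, grown 72 h at 37C in low oxygen, then lysed with saponin/Triton-X containing SYBR Green and read by fluorescence.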
Active calls of the source: *; [ ] = another dose, or the depositor's remark. Many of the other results were omitted from the sample, so hits are more common in it than they were. Potency is read from the fitted curve at half-maximal effect.

Results for CCOC(=O)N1CCN(C(=O)Cn2ncc3c4ccccc4n(Cc4ccc(F)cc4)c3c2=O)CC1 ?
Pf Dd2 inh: 10µM*

How did Cc1csc(NC(=O)c2ccc3c(c2)OCC(=O)N(Cc2cnn(C)c2)C3)n1 do in these assays?
Pf Dd2 inh: inactive

Results for Cc1cc(C)c([S+](=O)([O-])c2nnn3c2nc(N2CCOCC2)c2ccccc23)c(C)c1 ?
Pf Dd2 inh: 8.9µM*

Results for O=C1CCN(S(=O)(=O)c2ccccc2)CCCC(C(=O)NC2CC2)CCN1 (stereo not given) ?
Pf Dd2 inh: 3%

What do the screens show for `O=C(NCc1ccccc1)N1CC[C@H](c2nc3ccc(F)cc3[nH]2)C1`?
Pf Dd2 inh: inactive

Results for CC(C)=CCn1c(-c2cc(C)oc2C)cn2cc(C(=O)N(C)CC(C)C)nc2c1=O ?
Pf Dd2 inh: 11µM*

What do the screens show for `COc1cc(C2c3c(oc4ccccc4c3=O)C(=O)N2Cc2ccccc2Cl)ccc1O` (stereo not given)?
Pf Dd2 inh: -26%

How did Cn1cc(CN2CCCC(C(=O)N3CCOCC3)C2)c(-c2ccc(C3CCCCC3)cc2)n1 (stereo not given) do in these assays?
Pf Dd2 inh: -23%

What do the screens show for `CSc1cccc(NC(=O)Cn2c(N3CCCCC3)nc(C)c(C)c2=O)c1`?
Pf Dd2 inh: inactive

What do the screens show for `Cc1noc(C)c1-c1cc2c(cc(C)n2C)c(-c2cccc([S+](C)(=O)[O-])c2)n1`?
Pf Dd2 inh: inactive

How did O=C(NCc1ccc2c(c1)OCO2)c1ccc2c(c1)CC(=O)N2Cc1ccc(F)cc1 do in these assays?
Pf Dd2 inh: inactive

Results for O=C(COc1ccccc1)Nc1ccc2ncnc(N3CCCCC3)c2c1 ?
Pf Dd2 inh: inactive

Results for COc1ccc(CCNC(=O)c2cnn(-c3ccc(F)cc3)c2C2CCN(C(=O)OC(C)(C)C)CC2)cc1OC ?
Pf Dd2 inh: 7.9µM*

Results for O=C1CCN(Cc2ccccc2OCC(O)CN2CCCCC2)CCN1 (stereo not given) ?
Pf Dd2 inh: -8%

How did O=C(Nc1ccccc1)[C@@H]1C[C@@H](c2ccc(F)cc2)N([S+](=O)([O-])c2cccnc2)C1 do in these assays?
Pf Dd2 inh: 10%[44.1 µM]

What do the screens show for `COc1ccc(C(=O)N2CCC(Cc3nc(-c4ccc(F)cc4)no3)CC2)cc1F`?
Pf Dd2 inh: -20%

How did CCN1CCN(Cc2c(O)ccc3cc(-c4ccc(OC)cc4)c(=O)oc23)CC1 do in these assays?
Pf Dd2 inh: 5.6µM*

What do the screens show for `CCn1nccc1C(=O)NCCc1ncc(C)n1C1CC1`?
Pf Dd2 inh: -3%

What do the screens show for `CCCOc1ccc(CN2C[C@@H]3C(=O)N(C)C(=O)[C@@H]3C2)cc1OC`?
Pf Dd2 inh: 20%

What do the screens show for `CCn1ncc(C(=O)N[C@@H]2CN(c3ncccn3)C[C@H]2CO)c1C`?
Pf Dd2 inh: 19%

What do the screens show for `COc1cccc(NC(=O)N(CCC(C)C)C2CCN(C(C)C)CC2)c1`?
Pf Dd2 inh: inactive

What do the screens show for `O=C(N1CCN(S(=O)(=O)c2cccs2)CC1)N1CC2CC(C1)[C@H]1CCCC(=O)N1C2` (stereo not given in full)?
Pf Dd2 inh: -18%

Results for COc1cccc(S(=O)(=O)N2CCCCCCN(C)C(=O)CC2)c1 ?
Pf Dd2 inh: inactive

What do the screens show for `COc1ccc(NC(=O)N2CCC3(CC2)SCC(=O)N3Cc2ccco2)c(OC)c1`?
Pf Dd2 inh: inactive

What do the screens show for `O=C(c1n[nH]c2c1CCCC2)N1CCC2(CC1)NC(=O)N(c1ccccc1)N2`?
Pf Dd2 inh: 3.2µM*

How did CC1=C[C@@H](CN2CCN(CCO)CC2)[C@H](C(C)C)C[C@H]1Cc1nnc(C)o1 do in these assays?
Pf Dd2 inh: inactive

Results for Cc1noc(C)c1C(C(=O)O)N(C)Cc1nc(-c2ccccn2)no1 (stereo not given) ?
Pf Dd2 inh: 17%

Results for CCNC(=O)c1coc(COc2ccc3c(c2)C(c2ccc(F)cc2)N(C(=O)CC(C)C)CC3)n1 (stereo not given) ?
Pf Dd2 inh: 1.4µM*

What do the screens show for `COCCOC1CCN(C(=O)Nc2ccccc2F)CC1`?
Pf Dd2 inh: 7%

How did CC(C)CCN1CCC(O)(c2csc(CN3CC[C@@H](O)C3)n2)CC1 do in these assays?
Pf Dd2 inh: -16%[44.1 µM]

What do the screens show for `Cc1ccc(-n2nc(C)c(C(=O)NCCCN3CCN(c4ccc(F)cc4)CC3)c2-n2cccc2)cc1`?
Pf Dd2 inh: inactive

Results for Cc1nn(C)cc1CN(C)C(=O)c1cc2cn(C(C)C)cc2s1 ?
Pf Dd2 inh: -3%

Results for CCOc1ccc(NC(=O)c2ccc3c(c2)N(CC)C2CCCCN2C3=O)cc1 (stereo not given) ?
Pf Dd2 inh: 5µM*

What do the screens show for `COc1ccc(-n2nc(C)c([C@H]3C=C[C@@H](OC(=O)N[C@H](C)c4ccccc4)C3)c2C)cc1`?
Pf Dd2 inh: 7.9µM*

Results for CC(Cc1cnccn1)NC(=O)c1ccc2nc(-c3ccc(F)cc3)cn2c1 (stereo not given) ?
Pf Dd2 inh: -17%

How did COCCc1noc(CC2CCOC3(CCN(C(=O)CCC4CCCC4)CC3)C2)n1 (stereo not given) do in these assays?
Pf Dd2 inh: inactive

How did CC(C)CCN1C(=O)CC[C@]2(C(=O)NC3CC3)CCCC[C@@H]12 do in these assays?
Pf Dd2 inh: 25%

Results for CC(=O)N1CCc2c(sc3c2c(=O)n(Cc2ccccc2)c(=O)n3Cc2cccc(Cl)c2)C1 ?
Pf Dd2 inh: 10µM*

What do the screens show for `Cc1cc(CC(=O)N2CC[C@@H](NC(=O)c3ccccn3)[C@H](O)C2)on1`?
Pf Dd2 inh: -3%

How did CSCC(=O)N[C@H]1CCN2C(=O)c3cc(-c4cccc(C)c4C)ccc3NC(=O)[C@H]12 do in these assays?
Pf Dd2 inh: inactive

What do the screens show for `COc1ccc(Cc2nc3ccc(C(=O)NCCN4CCOCC4)cc3o2)cc1`?
Pf Dd2 inh: -6%

What do the screens show for `Cc1ccncc1C(=O)N1CCC2(CC1)CC(N1CCN(c3ccccn3)CC1)CCO2` (stereo not given)?
Pf Dd2 inh: inactive

How did COc1ccc(N2CCN(C(=O)CCc3conc3-c3ccc(F)cc3)CC2)cc1 do in these assays?
Pf Dd2 inh: inactive

What do the screens show for `COc1ccc(N2C(=O)CSC23C(=O)N(CC(N)=O)c2ccccc23)cc1` (stereo not given)?
Pf Dd2 inh: 7%

Results for CC(=O)N1CC2(CCN(CCc3ccccn3)CC2)CC1C(=O)O (stereo not given) ?
Pf Dd2 inh: 4%

Results for O=C(c1cccc(Cl)c1)N1CCN(CCc2ccccn2)CC1 ?
Pf Dd2 inh: 55%

Results for Cc1ccc(C(=O)N2CCC(Oc3ccc(C(N)=O)cn3)CC2)cc1C ?
Pf Dd2 inh: inactive

How did O=C(NCc1ccco1)C1c2ccccc2C(=O)N(C2CCCCC2)C12CCCCC2 (stereo not given) do in these assays?
Pf Dd2 inh: inactive

What do the screens show for `COCc1noc([C@@H]2CN(Cc3cccc(F)c3)C[C@H]2COC)n1`?
Pf Dd2 inh: 17%

How did C#CCNC(=O)[C@@H]1Cc2cn(Cc3nccn3C)c3cccc(c23)[C@H](CC(C)C)N1 do in these assays?
Pf Dd2 inh: 10µM*

Results for COc1ccc(OC)c(CN2CCOc3ccc(C(=O)NCc4ccc(C)cc4)cc3C2)c1 ?
Pf Dd2 inh: -9%
